# Screening data as filed in PubChem.
# This is a sample that favours compounds with a hit; in the whole collection about 12% have one here.
# BAZ2B inh = blocks human BAZ2B | Q9UIF8 | AlphaScreen BAZ2B-H3K14Ac peptide displacement | Potency, µM (top dose mostly 114 µM), usual class: inhibitors | 360,000 compounds, 4.4% hits | AID 504333; note: nearly all actives have a fitted effect of over 60% in size
#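 AlphaScreen luminescence quantifies BAZ2B engagement of H3K14Ac peptide; the protein and biotinylated peptide are both at 50 nM final, buffer PBS pH 7.4 with 0.01% Tween-20, all steps at room temperature.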
# G9a block = G9a (human) methyltransferase inhibition; 350,000 compounds, 8.8% hits; Q96KQ7; G9a H3K9 monomethylation, AlphaScreen, 2 h; Potency, µM (titrated, usually from 102 µM), usual class: inhibitors; note: nearly all actives have a fitted effect of over 75% in size
#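 G9a (20 nM) was preincubated 15 min with compound, then reacted 2 h at room temperature with 500 nM biotin-H3K9 peptide and 20 µM SAM. Monomethyl-H3K9 detected by AlphaScreen using anti-H3K9me1 antibody.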
# HP1b binding inh = HP1-beta chromodomain-methylated histone interaction inhibition; 390,000 compounds, 0.56% hits; Potency, µM (titrated, usually from 114 µM), most hits filed as inhibitors; AlphaScreen HP1-beta / biotin-H3K9me3 peptide binding; note: nearly all actives have a fitted effect of over 70% in size
#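 Compound inhibition of the preformed complex between 50 nM HP1-beta and 50 nM biotinylated H3K9me3 peptide was read by AlphaScreen. Buffer was PBS pH 7.4 with 0.01% Tween-20. Incubations ran 30 min at room temperature, with 10 ug/mL donor/acceptor beads.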
# L3MBTL1 block = inhibitors of human L3MBTL1. Q9Y468. AlphaScreen L3MBTL1–H3K9me1 peptide binding. Potency, µM (top dose mostly 57.1 µM), hits mostly inhibitors. 230,000 compounds, 0.66% hits; note: nearly all actives have a fitted effect of over 60% in size
# Target sequence (Q9Y468 whole entry, looked up): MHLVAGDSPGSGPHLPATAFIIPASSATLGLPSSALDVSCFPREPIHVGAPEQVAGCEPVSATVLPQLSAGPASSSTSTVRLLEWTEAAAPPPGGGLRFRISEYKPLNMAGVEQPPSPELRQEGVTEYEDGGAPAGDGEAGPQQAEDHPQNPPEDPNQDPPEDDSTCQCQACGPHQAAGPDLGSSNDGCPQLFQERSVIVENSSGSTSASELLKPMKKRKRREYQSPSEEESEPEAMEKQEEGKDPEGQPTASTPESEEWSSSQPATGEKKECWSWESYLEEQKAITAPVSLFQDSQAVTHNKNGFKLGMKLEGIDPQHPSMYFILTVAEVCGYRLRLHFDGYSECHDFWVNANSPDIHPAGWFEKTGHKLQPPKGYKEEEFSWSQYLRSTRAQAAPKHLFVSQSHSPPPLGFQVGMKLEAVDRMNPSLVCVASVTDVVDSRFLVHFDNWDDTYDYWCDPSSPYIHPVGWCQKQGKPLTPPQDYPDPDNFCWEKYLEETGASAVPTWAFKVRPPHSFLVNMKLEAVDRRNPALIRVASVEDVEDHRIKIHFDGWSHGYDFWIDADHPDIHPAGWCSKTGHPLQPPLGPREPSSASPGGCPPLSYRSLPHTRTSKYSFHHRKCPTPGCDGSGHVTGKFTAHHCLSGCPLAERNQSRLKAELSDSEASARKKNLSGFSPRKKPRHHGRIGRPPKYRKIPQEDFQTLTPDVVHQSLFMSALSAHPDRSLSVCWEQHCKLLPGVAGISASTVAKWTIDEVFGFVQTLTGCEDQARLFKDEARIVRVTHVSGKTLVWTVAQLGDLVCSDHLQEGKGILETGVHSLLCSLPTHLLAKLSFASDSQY
#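 AlphaScreen proximity signal between nickel-chelate acceptor and streptavidin donor beads (final 10 ug/mL) reports binding of 50 nM L3MBTL1 to 75 nM biotin-H3 K9me1 peptide; complex incubated with compounds 30 min at room temperature; cefsulodin titration as control.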
# Sfp PPTase inh = blocks B. subtilis Sfp PPTase activity. AID 1490. Biochemical Sfp PPTase activity, qHTS. Potency, µM, usual class: inhibitors. 310,000 compounds, 3.5% hits;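 note: the enzyme is Sfp with the accession as filed and its product quenches rhodamine fluorescence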
#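 Fluorescence-quenching assay: 15 nM Sfp-PPTase preincubated 15 min at room temperature with compound, then 5 uM rhodamine-CoA and 12.5 uM BHQ-2-labelled YbbR peptide added. Fluorescence (ex 525/em 598 nm) read at start and after 30 min; difference gives rate.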
# JMJD2A Tudor = blocks the human JMJD2A Tudor domain | O75164 | AlphaScreen JMJD2A-Tudor / H3K4me3 peptide binding | Potency, µM (top dose mostly 114 µM), most hits filed as inhibitors | 390,000 compounds, 4.4% hits | AID 504339; note: nearly all actives have a fitted effect of over 50% in size
# Hits are given with their value; 0 = inactive; ? = inconclusive; - = no result shown; [ ] = dose if it differs, or a comment. Calls come from the whole dose curve; as a rule, active = well fitted curve in the direction sought with a large enough effect; inconclusive = small, poorly fitted or top-dose-only effect, or another doubt; inactive = no such curve, though single readings can be large; an effect the other way counts as inactive or inconclusive.
SMILES,BAZ2B inh,G9a block,HP1b binding inh,L3MBTL1 block,Sfp PPTase inh,JMJD2A Tudor
O=C(Nc1ccc(N2CCOCC2)cc1)c1cc2c(s1)CCCC2,40µM,40µM,0,0,0,?
CS(=O)(=O)c1ccc(C(=O)OCC(=O)NC(=O)C2CCCCC2)cc1[N+](=O)[O-],0,0,0,?,25.1µM,0
Brc1cccc(OCCCCN2CCCCC2)c1,?,7.1µM,?,0,0,50µM
N#Cc1cc2cc3c(cc2nc1SCC(=O)N1CCCC1)OCCO3,0,28µM,0,-,0,0
CCOc1ccc(C2C=C(c3ccc(C)cc3)Nc3nnnn32)cc1 (configuration not stated),?,50.1µM,0,0,0,0
COc1ccccc1C(=O)Nc1nc2ccc(S(=O)(=O)N3CCCC3)cc2s1,0,0,0,-,-,0
Cc1ccc(C)c(NC(=S)NNC(=O)c2cc3c(s2)CCC(C)C3)c1 (configuration not stated),0,35.5µM,0,0,0,0
O=S(=O)(NCc1cccnc1)c1ccc2ccccc2c1,0,0,0,-,0,0
CCOC(=O)c1[nH]c(C)c(C(=O)NCc2ccccc2Cl)c1C,0,0,0,-,-,0
CN(c1ccccc1)S(=O)(=O)c1ccc(C(=O)Nc2nnc(C3CC3)o2)cc1,?,0,0,0,0,0
COc1ccccc1CCNCc1ccc(OC)c(OCc2ccccc2)c1,?,?,?,0,?,3.2µM
COc1ccc2[nH]cc(CCNc3ncncc3-c3ccccc3C)c2c1,-,0[0.501 µM],-,-,0,-
COc1cccc(/C=N/n2c(-c3cc(C)[nH]n3)n[nH]c2=S)c1O,?,-,0,0,2.2µM,2.8µM
COc1ccc(C)cc1NC(=O)c1cnc2ccc(C)cn2c1=O,0,0,0,-,-,0
COc1cc(C(=O)Nc2cc(-c3ccccc3)[nH]n2)cc(OC)c1OC,?,0,0,0,0,0
S=C(Nc1ccc(Br)cc1Cl)Nn1cnnc1,?,?,0,0[11.4 µM],22µM,0
CCc1ccccc1NC(=O)Nc1nnc(N2CCCC2)s1,0,0,0,-,-,0
Cc1nc(C)c(CC(=O)N2CCc3c([nH]c4ccccc34)C2c2ccccn2)s1 (configuration not stated),?,-,0,0,0,0
O=C1OCC/C1=C\OCCCO/C=C1\CCOC1=O,0,0,0,-,0,0
CCOC(=O)c1cc(C)n(-c2ccccc2)c1C,79.4µM,0,0,0,0,0
CCN(CC)c1ccc(C2Nc3cccc4cccc(c34)N2)cc1,0,-,?,0,0,?
CC(=O)c1ccc(N2CCN(C(=O)CCCCn3c(=O)[nH]c4ccsc4c3=O)CC2)cc1,0,0,0,-,-,0
NC(=O)CC(NC(=O)c1ccccc1)c1ccc(N2CCCCCC2)c([N+](=O)[O-])c1 (configuration not stated),?,50.1µM,?,0,0,44.7µM
Cc1cc2c(s1)c1cnn(Cc3cccc(Cl)c3F)c(=O)c1n2C,-,-,-,-,-,0
COC(=O)[C@H](COC(C)(C)C)NC(=O)O[C@@H]1C(=O)c2cc(Br)ccc2O[C@H]1c1ccc2c(c1)OCO2,-,-,-,-,0,-
SMILES,BAZ2B inh,G9a block,HP1b binding inh,L3MBTL1 block,Sfp PPTase inh,JMJD2A Tudor
CN(C)c1ccc(N2CC(C)(C)C2=O)cc1,0,10µM,0,0,0,0
CCOC(=O)c1c(N)sc(-c2ccccc2)c1C,0,8.9µM,?,0,?,?
O=C1NC(c2ccccc2)=N/C1=C/c1ccco1,0,22.4µM,0,0,?,0
Cc1c(Cc2ccc3c(c2)OCO3)sc(NC(=O)c2ccc3ccccc3c2)c1C(N)=O,0,6.31µM,0,0,12.6µM,0
CC(=O)/C(=N\Nc1ccc(Cl)cc1Cl)Sc1nnc(-c2ccccc2)n1-c1ccccc1,0,?,0,?,0,0
Cc1ccccc1N(CC(=O)N/N=C/c1ccc(N(C)C)cc1)C(=O)c1ccccc1,56µM,?,?,-,0,20µM
COc1ccc(C(=O)On2c(-c3ccc(Br)cc3)nc3ccccc3c2=O)cc1,0,0,0,0,0,0
CCOc1ccc(NC(c2ccccn2)c2oc(CO)cc(=O)c2O)cc1 (configuration not stated),20µM,1.4µM,?,-,3.2µM,22µM
COc1ccc(CNC(=O)c2cc3sccc3n2Cc2ccc(C)cc2)cc1,0,?,0,-,-,0
COc1ccc(NC(C)c2ccccc2)cc1 (configuration not stated),39.8µM,12.6µM,?,-,0,50.1µM
Cc1cccc(N2CCN(C(=O)Cc3cn(C)c4ccccc34)CC2)c1C,?,50.1µM,?,-,0,17.8µM
CCNc1ncc2nc(-c3cccs3)c(=O)n(Cc3ccc(F)cc3)c2n1,-,0[0.501 µM],-,-,0,-
N#Cc1c(N2CCN(C(=O)c3ccccc3Cl)CC2)nc(-c2ccccc2)c2c1CCCC2,0,-,0,0,0,0
COc1ccccc1NS(=O)(=O)c1cc(NC(=O)c2sccc2C)ccc1N1CCOCC1,0,0[12.7 µM],0,-,0,0
COc1ccc(NC(=O)c2cc3nc(-c4ccc(Cl)c(Cl)c4)cc(C(F)(F)F)n3n2)c(OC)c1,0,0,0,-,-,0
N#Cc1ccc(C(=O)OCC(=O)NC2CCCC2)cc1,0,45µM,0,-,0,0
O=C(N/N=C/c1ccc(N2CCOCC2)s1)c1ccc(NS(=O)(=O)c2cccs2)cc1,0,-,0,0,?,0
Oc1ccc(-c2cn3ccccc3n2)cc1O,79µM,2µM,?,-,?,25µM
C[C@H]1NC(=O)NC1=O,-,0[21.5 µM],-,-,0,-
CC1CN(S(=O)(=O)c2cccc(C(=O)NCCc3ccc(S(N)(=O)=O)cc3)c2)CC(C)O1 (configuration not stated),-,-,0,0,-,0
COc1ccc(OCC(=O)Nc2cc(NC(=O)COc3ccc(OC)cc3)cc(C(=O)O)c2)cc1,0,0[0.501 µM],0,0[2.29 µM],0,0
C=CC[C@@H]1C=C[C@@H](O/N=C\[C@@H](OC)[C@H](C)/C=C\CC(=O)OC)[C@@H](CO)O1,-,-,-,-,0,-
Cc1ccc(N2C(=O)/C(=C\c3ccco3)SC2=S)cc1,56.2µM,0[12.7 µM],0,0,14.1µM,0
COc1ccc(N2CCN(C(=O)/C=C/c3ccco3)CC2)cc1,0,32µM,0,?,0,0
O=C(C1CCCN(S(=O)(=O)c2ccc(Br)s2)C1)N1CCN(c2ccc(F)cc2)CC1 (configuration not stated),0,?,0,-,-,0
